# CYP2C9 inhib – human CYP2C9 inhibition | P11712 | CYP2C9 Supersomes, luciferin-H conversion, luminescence | inhibition, % at 5 µM | 96,000 tested, 20% active;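 active means blocking of liver enzyme CYP2C9 beyond about 50% at 5 µM, limit read from the data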
# MRP reversal – reverses drug resistance mediated by MRP. H69AR cells + 2 uM doxorubicin, CellTiter-Glo, 72 h. differential viability (reversal), % at 10 µM. 85,000 tested, 0.04% active. AID 602;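 active means viability drop by adding the cancer drug above about 55%, with treated viability meeting a 40% cutoff, limit read from the data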;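 further: viability without doxorubicin minus viability with 2 µM doxorubicin for each compound; larger differential means the compound sensitizes cells more to doxorubicin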
# CYP2C9 act – CYP2C9 (human) activation; P11712; recombinant CYP2C9, luciferin-H conversion, luminescence; stronger effect = higher value; factor 1 = untreated enzyme, 0 = blocked; activation factor at 5 µM; 96,000 tested, 1.4% active; AID 1024;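 active means activation factor of 2 or more for CYP2C9 at a 5 µM dose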;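 further: 0 = sulfaphenazole-blocked wells and 1 = vehicle-only wells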
# MRP1 act – MRP-1 activation. 140,000 tested, 0.61% active. H69AR cells + doxorubicin, viability rescue, CellTiter-Glo. AID 799. viability increase, % at 10 µM;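 active means viability gain under doxorubicin at or above a set limit, the compound median plus 3 SD, cut at about 4.7% in these data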;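 further: MRP-1 overexpressing cells given doxorubicin 25 µM after compound pretreatment; 18-22 h compound pretreatment then 72 h with doxorubicin before readout; 0% = doxorubicin-only wells and 100% = vehicle-treated cells without doxorubicin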
# CYP2C19 inhib – human CYP2C19 inhibition; P33261; 96,000 tested, 21% active; CYP2C19 Supersomes, luciferin-H EGE luminescence, 30 min; inhibition, % at 5 µM;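 active means CYP2C19 inhibition above a set limit at 5 µM in the primary screen, cut at about 50% in these data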;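 further: plate controls were negative control wells for no effect and 2.5 mM tranylcypromine positive control for full effect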
# Target sequence (P33261 whole entry, looked up): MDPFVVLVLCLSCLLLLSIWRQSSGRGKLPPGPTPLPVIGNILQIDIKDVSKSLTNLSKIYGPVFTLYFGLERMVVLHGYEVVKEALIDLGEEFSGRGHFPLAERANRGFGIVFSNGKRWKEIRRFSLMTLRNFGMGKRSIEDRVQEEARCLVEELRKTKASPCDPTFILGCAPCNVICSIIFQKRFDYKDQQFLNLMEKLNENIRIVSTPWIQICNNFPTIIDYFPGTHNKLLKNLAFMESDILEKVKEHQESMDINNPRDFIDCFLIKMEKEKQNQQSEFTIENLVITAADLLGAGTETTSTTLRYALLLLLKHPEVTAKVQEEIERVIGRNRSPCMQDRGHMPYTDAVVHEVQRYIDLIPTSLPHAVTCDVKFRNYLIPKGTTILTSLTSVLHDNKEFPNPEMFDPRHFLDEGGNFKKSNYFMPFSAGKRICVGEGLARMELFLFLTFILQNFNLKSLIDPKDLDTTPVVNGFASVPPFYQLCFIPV
# CYP2C19 activ – increases human CYP2C19 enzyme activity; 96,000 tested, under 10 active; P33261; recombinant CYP2C19, luciferin-H EGE luminescence; stronger effect = higher value; 0 = fully inhibited enzyme, 1 = untreated enzyme; activation factor at 5 µM;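 active means activation factor of at least 2 at 5 µM in the primary screen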;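 further: 0 = wells with 2.5 mM tranylcypromine and 1 = vehicle-only wells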
# * = called active by the depositor; . = no result shown. The list is not random: actives were taken first. Their share in the collection is about 21%.
SMILES,CYP2C9 inhib,MRP reversal,CYP2C9 act,MRP1 act,CYP2C19 inhib,CYP2C19 activ
COC(=O)CSc1nc2nc(C)c(Br)cc2[nH]1,18,-7,0.8,-1,23,0.8
Cc1noc(/C=C/N(C)C)c1S(=O)(=O)N1CCCC(C(=O)N2CCCCC2)C1 (stereo not drawn),58*,9,0.4,1,3,1
Cc1cc(C)c(C#N)c(SCCS(=O)(=O)Cc2ccc(Cl)cc2)n1,8,-14,0.9,-5,36,0.6
O=C(CSCc1cccc(Cl)c1)N/N=C/c1ccc(OCC(=O)N2CCCCC2)cc1,57*,.,0.4,-3,59*,0.4
C/C(CC(=O)N1CCN(C=O)CC1)=N\NC(=O)c1cc2ccccc2cc1O,.,.,.,-5,.,.
CC(=O)Nc1nonc1NC(=O)CSc1nc2ccccc2o1,36,10,0.6,0,53*,0.5
CCOc1cc(S(=O)(=O)N2CCN(CC)CC2)ccc1Cl,-134,-5,2.3*,-3,65*,0.4
COC(=O)CCSCc1cn2cc(Cl)ccc2n1,-1,18,1,-3,31,0.7
COc1ccccc1-n1c(SCC(N)=O)nnc1-c1ccccc1,-2,.,1,-3,10,0.9
Cc1ccc(NC(=O)CN2C(=O)NC3(CCc4ccccc43)C2=O)cc1Cl (stereo not drawn),38,.,0.6,-1,20,0.8
Cc1ccc(Nc2nc(N)nc(CSc3nnc(-c4ccncc4)o3)n2)cc1,10,-12,0.9,0,4,1
Cc1ccc(Cn2ccc(=O)c(Cc3c(Cl)cccc3Cl)c2C)cc1,30,.,0.7,0,39,0.6
CCCCc1ccc(N2C(=O)[C@@H]3C(CC(N)=O)NC4(C(=O)Nc5ccc(F)cc54)[C@@H]3C2=O)cc1 (stereo partly drawn),25,13,0.8,-2,-8,1.1
COc1ccc(N(CC(=O)N2CCC(C)CC2)S(=O)(=O)c2c(C)nn(C)c2C)cc1,37,10,0.6,-1,75*,0.3
Clc1c(CSc2nc3ccccc3o2)nc2ccccn12,-1,-3,1,-1,98*,0
O=C(COC(=O)c1cccc2ccccc12)Nc1ncc(C(F)(F)F)cc1Cl,24,17,0.8,0,42,0.6
Cc1ccc(S(=O)(=O)NC(CC(=O)NC2CCCC2)c2ccco2)cc1 (stereo not drawn),33,2,0.7,-3,58*,0.4
COc1cc2c(cc1NC(=O)CN1CCN(S(=O)(=O)c3ccccc3F)CC1)oc1ccccc12,29,-5,0.7,-1,18,0.8
CC(C)n1nc(C(=O)NCCc2ccc(S(N)(=O)=O)cc2)c2ccccc2c1=O,63*,3,0.4,-1,9,0.9
Cc1noc(C)c1CN1C(=O)NC2(CCCCCCC2)C1=O,30,6,0.7,-1,61*,0.4
CCN(CC)S(=O)(=O)c1ccc(NC(=O)c2ccc(N(C)S(C)(=O)=O)cc2)cc1,.,3,.,0,.,.
Cc1c(OCC(=O)OC(C)(C)C)ccc2c3c(c(=O)oc12)CCC3,2,-10,1,5.1*,15,0.8
O=C(NCCSc1c[nH]c2ccccc12)c1ccco1,62*,-29,0.4,-4,19,0.8
COc1ccc(CCNC(N)=S)cc1OC,.,.,.,-1,.,.
O=C(COC(=O)c1cc(Cl)ccc1[N+](=O)[O-])NCc1ccc(Cl)cc1Cl,.,.,.,-1,.,.
SMILES,CYP2C9 inhib,MRP reversal,CYP2C9 act,MRP1 act,CYP2C19 inhib,CYP2C19 activ
FC(F)Oc1ccc(NC(=S)NCC2COc3ccccc3O2)cc1 (stereo not drawn),.,.,.,-1,.,.
CC/C(=C\C(=O)c1ccncc1)Nc1ccc(Br)cc1,89*,-16,0.1,0,99*,0
COc1ccc(CNC(=O)c2ccc(Br)o2)cc1,.,.,.,-1,.,.
CCOC(=O)C1=C(C(F)(F)F)Nc2ncnn2C1c1cccc(OC)c1OC (stereo not drawn),.,.,.,-1,.,.
COC(=O)C(NC(C)=O)(Nc1nc2ccc(S(C)(=O)=O)cc2s1)C(F)(F)F (stereo not drawn),64*,12,0.4,-1,2,1
COC(=O)c1ccc(CSc2nc3ccccc3c(=O)n2CC(C)C)o1,57*,24,0.4,-4,38,0.6
O=C(c1cc2ccccn2n1)N1CCN(c2ccccn2)CC1,18,7,0.8,0,55*,0.5
CCOC(=O)CNC(=O)CSc1nc(Cc2cccs2)nc2ccccc12,44,.,0.6,-1,58*,0.4
CN1CC2(C)OC(=O)C(Cl)=C2CC1c1ccccc1 (stereo not drawn),.,.,.,-1,.,.
COc1cc(-n2nnnc2SCC(=O)N2CCN(c3ccc(F)cc3)CC2)c(OC)cc1Cl,8,6,0.9,1,-12,1.1
Cc1ccc(NC(=O)CN(C)C(=O)Cn2cc(C(F)(F)F)cc(Cl)c2=O)cc1,.,.,.,1,.,.
O=C(NC(=S)Nc1cccc(Cl)c1N1CCCCC1)c1cccs1,59*,.,0.4,-5,14,0.9
Cc1c(Cl)cccc1NC(=O)c1cccc(OC(F)F)c1,0,.,1,-2,72*,0.3
CCOC(=O)c1c(-c2ccccc2)oc2ccc(O)c(CN3CCN(C)CC3)c12,.,.,.,-6,.,.
CC(C)NC(=O)CCNC(=O)c1ccc(F)cc1,.,12,.,1,.,.
CCC(=O)Nc1cccc(-n2nnnc2SCC(=O)NCc2ccco2)c1,-132,3,2.3*,0,58*,0.4
O=C(CC1(C(F)(F)F)OCCO1)Nc1ccc2c(c1)OCO2,8,-1,0.9,-2,94*,0.1
O=C(Nc1ccc(F)cc1)c1ccccc1,-7,20,1.1,1,6,0.9
COc1ccc(CNC(=O)CCS(=O)(=O)c2cccc3nonc23)cc1,30,6,0.7,-3,74*,0.3
Cc1ccc(CC2SC(=Nc3ccccc3)N(c3ccccc3)C2=O)cc1 (stereo not drawn),.,.,.,5.7*,.,.
CCCN(CCC)C(=O)Cn1c(=O)n(CCCCC(=O)NCc2ccco2)c(=O)c2ccccc21,69*,0,0.3,-2,30,0.7
CCOCC(=O)Nc1nc2ccc(OCC)cc2s1,32,-4,0.7,-2,52*,0.5
COCCOC(=O)C1=C(C)NC(=O)NC1c1cccs1 (stereo not drawn),-13,.,1.1,-2,16,0.8
CSc1c(-c2ccccc2)nc2ccccc2c1C(=O)O,-13,.,1.1,-2,-16,1.2
NC(=O)c1c(-c2ccccc2)oc2ccc(O)cc12,-115,7,2.1*,-4,50,0.5
Cc1ccc(S(=O)(=O)Nc2ccc(-c3nnc(SCC#N)n3C)cc2)cc1,28,3,0.7,0,8,0.9

# Screens from PubChem BioAssay.
